Only a selection was taken, and hits are over-represented in it overall.
NPSR antag – blocks cAMP signaling of the human neuropeptide S receptor. CHO-NPSR cells, cAMP TR-FRET, antagonist mode. Potency, µM (doses to about 38.3 µM), without a hit: top-dose activity change, negative = inhibition, actives largely listed as inhibitors. 220,000 tested, 1% active. AID 1461; note: potency is the fitted concentration of half-maximal effect; % is set by controls: 0 for no effect and ±100 for the full control effect; nearly all actives have a fitted effect of over 50% in size
TSHR antag – blocks TSH signaling through the human TSH receptor; AID 504810; 330,000 tested, 0.2% active; TSHR-expressing cells, TSH-stimulated cAMP HTRF, 2 h; active compounds read low; activity change, negative = inhibition, % at 11.5 µM;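 active = activity change below a set negative limit, meaning inhibition stronger than a set level, cut at about -70% in these data; inconclusive = activity change between two set negative limits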; note: % is set by controls: 0 for no effect and ±100 for the full control effect
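TSHR-expressing cells, 200/well, pre-treated with compound, then stimulated with EC80 TSH (4nM final) for 2 hours at 37 deg C. cAMP measured by competitive HTRF: anti-cAMP cryptate antibody in lysis buffer plus cAMP-d2, read after 30 minutes at room temperature.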
RXFP1 ag – agonists of human relaxin receptor RXFP1 | Potency, µM (top dose mostly 57.5 µM), without a hit: top-dose activation, usual class: activators | HEK293T-RXFP1 cAMP TR-FRET, 30 min; response scale: percent of porcine relaxin response, buffer zero | 370,000 tested, 0.3% active | Q9HBX9; note: potency is the fitted concentration of half-maximal effect; % is set by controls: 0 for no effect and ±100 for the full control effect; nearly all actives have a fitted effect of over 60% in size
Target sequence (Q9HBX9 whole entry, looked up): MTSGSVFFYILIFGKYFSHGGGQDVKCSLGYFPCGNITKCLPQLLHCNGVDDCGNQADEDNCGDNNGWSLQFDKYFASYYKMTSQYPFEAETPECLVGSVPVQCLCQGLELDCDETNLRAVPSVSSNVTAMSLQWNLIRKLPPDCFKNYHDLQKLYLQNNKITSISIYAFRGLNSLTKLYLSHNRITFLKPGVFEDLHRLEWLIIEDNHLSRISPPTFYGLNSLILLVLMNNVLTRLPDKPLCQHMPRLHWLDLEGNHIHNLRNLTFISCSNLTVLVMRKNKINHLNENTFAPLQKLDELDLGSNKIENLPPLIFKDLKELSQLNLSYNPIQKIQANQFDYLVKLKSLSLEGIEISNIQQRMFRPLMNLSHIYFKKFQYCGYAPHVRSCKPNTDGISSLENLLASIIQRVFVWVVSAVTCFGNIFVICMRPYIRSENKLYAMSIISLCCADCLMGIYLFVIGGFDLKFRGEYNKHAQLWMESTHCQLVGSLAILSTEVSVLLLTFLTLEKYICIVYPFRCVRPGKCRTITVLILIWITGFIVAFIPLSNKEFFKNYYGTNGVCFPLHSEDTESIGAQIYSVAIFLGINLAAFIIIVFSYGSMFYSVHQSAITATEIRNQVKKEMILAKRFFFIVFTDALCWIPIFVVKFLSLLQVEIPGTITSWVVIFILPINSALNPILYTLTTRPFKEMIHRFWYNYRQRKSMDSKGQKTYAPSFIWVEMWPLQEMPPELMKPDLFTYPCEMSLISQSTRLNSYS
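HEK293 cells stably expressing RXFP1, treated 30 min at 37C with compounds plus PDE4 inhibitor Ro 20174; cAMP measured by HTRF TR-FRET. Normalized to buffer and 29 nM porcine relaxin; EC50 by Hill fit.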
GLP1R cytotox – cytotoxic in the GLP-1 receptor inverse agonist counter-screen. HEK293 cAMP-luciferase reporter cells, luminescence, 24 h. Potency, µM (top dose mostly 38.3 µM), for inactives: top-dose activity change, negative = inhibition, most hits filed as inhibitors. 410,000 tested, 0.13% active. AID 624418;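 note: loss of luciferase light is scored as toxicity; potency is the fitted concentration of half-maximal effect; % is set by controls: 0 for no effect and ±100 for the full control effect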
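MLSMR compounds, 24 hr on cells at 37 deg C/5% CO2; luminescence after luciferase reagent (12 min RT). Inhibition counted as the undesired cytotoxic outcome.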
PTHR1 agonist – agonists of human PTHR1 parathyroid hormone receptor | Q03431 | HEK293 GP2 PTHR1 cells, GloSensor cAMP luminescence, 1 h | Potency, µM (doses to about 115 µM), for the others: at the top dose activation, usual class: activators | 410,000 tested, 0.075% active | AID 743266; note: potency is the fitted concentration of half-maximal effect; nearly all actives have a fitted effect of over 55% in size
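HEK-293-derived GP2 cells expressing PTHR1 and a GloSensor cAMP reporter, 3,000/well, plated overnight, given luciferin plus IBMX (each 0.5 mM as added) for 1 h at 37 °C, then compound for 1 h at 37 °C. Luminescence was read after 15 min at room temperature.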
RXFP1 antag – RXFP1 (human) relaxin receptor antagonism; HEK293-RXFP1, relaxin-stimulated cAMP HTRF, 30 min; active compounds read low; activity change, negative = inhibition, % at 57.5 µM; 350,000 tested, 0.59% active; AID 1259400;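 active = activity change of -60% or lower, but not beyond a set lower limit; inconclusive = change between -60% and -40%, or beyond the set limit; inactive = change above -40%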; note: % is set by controls: 0 for no effect and ±100 for the full control effect
* = called active by the depositor; i = inactive; ? = inconclusive; nt = no result shown; [ ] = another dose, or the depositor's remark. Unless noted, calls come from the whole dose curve; as a rule, active = well fitted curve in the direction sought with a large enough effect; inconclusive = small, poorly fitted or top-dose-only effect, or another doubt; inactive = no such curve, though single readings can be large; an effect the other way counts as inactive or inconclusive.

SMILES	NPSR antag	TSHR antag	RXFP1 ag	GLP1R cytotox	PTHR1 agonist	RXFP1 antag
COc1cc(C(=O)N(Cc2ccc(F)cc2)Cc2ccco2)cc(OC)c1OC	nt	nt	-2%	-10%	?	-8
Cc1nc(SCC(=O)N2CCN(C(=O)c3cccs3)CC2)c2c(C)c(C)sc2n1	nt	-6	17%	5%	-25%	-64*
O=C(Nc1ccccc1C(=O)N1CCN(c2cccc(Cl)c2)CC1)C1=CSCCO1	nt	-132*	-1%	3%	i	18
CC1(C(=O)NS(=O)(=O)c2cccs2)CCN1C(=O)Cc1ccc(Cl)cc1Cl (stereo not drawn)	nt	nt	nt	2%	i	nt
Cc1ccc(C)c(Cn2c(=O)c3c(nc4n3CCN4c3ccccc3)n(C)c2=O)c1	nt	nt	5%	-7%	-4%	6
CCOc1cccc2cc(-c3nc(-c4ccc(Cl)cc4)c(C)s3)c(=O)oc12	nt	nt	2%	2%	i	-3
Cc1cccc(CN2C(=O)c3ccccc3Sc3ccc(C(=O)NCCN4CCOCC4)cc32)c1	?	-16	-5%	?	-19%	-9
CCN(CC)c1ccc2c(-c3ccc(S(=O)(=O)O)cc3S(=O)(=O)[O-])c3ccc(=[N+](CC)CC)cc-3oc2c1	nt	44	28µM*	?	i	37
O=C(O)C(=Cc1cccc([N+](=O)[O-])c1)c1ccccc1	nt	nt	nt	-5%	i	2
COc1ccc(NC(=O)c2cccn2-c2nnc(N3CCCCC3)s2)c(OC)c1	nt	nt	3%	-2%	-4%	-15
NC(=O)c1cc(S(=O)(=O)N2CCOCC2)ccc1Sc1ccccc1N	nt	-4	0%	-6%	i	-30
CCCCC[C@H](O)C=C[C@H]1[C@H](O)CC(=O)[C@H]1CC=CCCCC(=O)O	nt	nt	nt	nt	nt	3
Cc1c(C(=O)N2CCC(C)CC2)c(S(=O)(=O)NCc2ccc(Cl)cc2)c(C)n1C	nt	nt	3%	-25%	i	-12
O=C1COc2ccccc2C(c2nc3ccccc3[nH]2)N1C1CC1 (stereo not drawn)	nt	nt	nt	5%	-2%	nt
CC(NC(=O)c1ccco1)C(=O)OCc1cccc(C(F)(F)F)c1 (stereo not drawn)	nt	6	nt	-19%	i	4
O=C(/C(=C\c1ccccc1)c1nc2ccccc2[nH]1)c1ccc(Cl)cc1	10µM*	-9	0%	?	-28%	-28
CCOc1cc(C(=O)NCC(=O)N2CCC3(CC2)NCCc2[nH]cnc23)cc(OCC)c1OCC	nt	6	0%	-11%	-23%	-119*
CN(C)S(=O)(=O)N1CCN(c2ccnc3cc(Cl)ccc23)CC1	nt	-120*	-2%	-6%	-55%	-3
COc1ccc(N2CCN(C(=S)NC(=O)c3cccs3)CC2)c([N+](=O)[O-])c1	-35%	-6	3%	?	-12%	-12
CCOC(=O)c1cc(-c2ccccc2)n(CC(=O)NC2CCC(C)CC2)c1C (stereo not drawn)	nt	nt	2%	3%	i	-30
CC1(C)CC(=O)C=C(c2cccc(OC(=O)c3ccc(-c4ccccc4)cc3)c2)C1=O	nt	nt	nt	3%	-10%	1
Cc1ccc(S(=O)(=O)Nc2cccc3ncccc23)cc1	4%	-6	-1%	1%	-35%	20
COc1ccc(C(=O)O)cc1NC(=S)NC(=O)C(c1ccccc1)c1ccccc1	nt	8	3%	-20%	-3%	-116*
COC(=O)c1cccc(Nc2c3c(nc4ccccc24)CCC3)c1	nt	-1	2%	?	-31%	-4
N#Cc1c(SCC(=O)Nc2nccs2)sc2c(O)cc(=O)[nH]c12	nt	-1	8%	-6%	i	-87*
SMILES	NPSR antag	TSHR antag	RXFP1 ag	GLP1R cytotox	PTHR1 agonist	RXFP1 antag
Cc1cn(S(=O)(=O)c2ccc(Br)c3ccccc23)cn1	1µM*	37	22µM*	nt	nt	nt
Cc1ccc2c(C)cc(=S)[nH]c2c1	-17%	-8	28µM*	-16%	i	8
Cc1ccc(C(=O)NCC(c2cccnc2)N2CCc3ccccc3C2)cc1C (stereo not drawn)	nt	nt	-1%	-7%	-30%	-25
Cc1nc2sccn2c(=O)c1S(=O)(=O)Nc1ccc(N2CCN(S(C)(=O)=O)CC2)cc1	nt	21	0%	12%	-20%	-4
COc1ccc(C(=O)Oc2ccc(Br)cc2C(=S)N2CCOCC2)cc1	nt	13	2%	-2%	12%	-67*
NC(=S)NCCC[C@H](N)C(=O)O	nt	-13	nt	nt	nt	nt
Cn1nc(C(=O)Nc2sc3c(c2C#N)CCCC3)ccc1=O	-12%	-10	2%	5%	45µM*	-4
COCCN1C(=O)/C(=C/c2ccc(OCc3ccc(C(=O)O)cc3)c(OC)c2)SC1=Nc1ccccc1	13µM*	-22	-1%	2%	-42%	-29
Cc1csc(NC(=O)CSc2nnc3c4ccccc4nc(C(C)(C)C)n23)n1	-6%[46.1 µM]	-5	-2%	2.5µM*	-18%	-8
COc1ccc(Nc2ncnc3c2cnn3-c2ccc(C)cc2)cc1Cl	nt	nt	4%	-10%	-60%	-9
O=C(O)CCCNc1cc(N2CCN(C(=O)c3ccco3)CC2)c2noc3c2c1C(=O)c1ccccc1-3	nt	-38	-8%	-8%	i	-65*
O=C(/C=C/c1ccc(F)cc1)c1cc(Br)ccc1O	?	-13	4%	-8%	-15%	-21
CN(CC(=O)Nc1ccccc1Cl)C(=O)COC(=O)Cc1c(F)cccc1Cl	nt	15	13µM*	7%	-15%	-7
CC(C)CCn1c(SCc2cccc(F)c2)nc2ccsc2c1=O	nt	nt	4%	15%	i	-76*
CC(C)OCCCn1c(=O)c2ccccc2n2c(CCC(=O)N3CCN(c4ccccn4)CC3)nnc12	nt	-5	19%	-8%	i	-29
COc1cc(C)ccc1OCCOc1c(Cl)cc(Cl)cc1Cl	-18%[46.1 µM]	19	-2%	-5%	-14%	-2
OCCN(CCO)c1ccc2ccccc2c1	17%	-10	1%	-4%	-20%	-3
O=[N+]([O-])c1cccc(S(=O)(=O)Nc2nc3ccccc3nc2Nc2cccc(S(=O)(=O)N3CCCCC3)c2)c1	6.3µM*	?	0%	?	-45%	-8
O=C(OCc1nnc(-c2ccccc2)o1)c1ccc([N+](=O)[O-])o1	nt	1	0%	4%	i	40
O=C(Nc1cccc(C(F)(F)F)c1)Nc1ccc(N2CCCC2)c(S(=O)(=O)Nc2ccccc2Cl)c1	10µM*	-15	0%	?	-38%	-26
CC(C)(C)c1ccc2c(c1)OC(C(=O)N/N=C\c1ccccn1)CO2 (stereo not drawn)	-6%	-10	-2%	?	-90%	-61*
CC(C)COc1ccc(CSCCNC(=S)Nc2ccccc2)cc1	-16%[46.1 µM]	-6	0%	4.5µM*	-57%	-6
CN(C)S(=O)(=O)N1CCc2ccc(NC(=O)c3ccc(C(F)(F)F)cc3)cc2C1	nt	-25	0%	-6%	-32%	-1

Screening data: PubChem, National Center for Advancing Translational Sciences (NCATS)
